Test results from PubChem BioAssay AID2060323 (National Center for Advancing Translational Sciences (NCATS), 2025).
Results filed as inconclusive are left out. A call without a number means that no potency is given here. Activity calls are given as the source filed them. Calls come from the whole dose curve; as a rule, active = well fitted activation curve with a large enough effect; inconclusive = small, poorly fitted or top-dose-only effect; inactive = no such curve, though single readings can be large or run the other way.

The compounds below were run against Cellular tumor antigen p53 (Homo sapiens) (UniProt P04637) (assay: Confirmatory qHTS for small molecule compounds that upregulate eGFP-tagged delta133p53alpha (in C-terminal) cells.). Details: delta133p53alpha-eGFP (C-terminal) reporter cells, GFP fluorescence upregulation; series mostly up to 57.5 µM.
Source text: Assay Development and Screening Technology
National Center for Advancing Translational Sciences (NCATS),
National Institute of Health (NIH), Rockville, Maryland
Cellular senescence (CS) is one of the hallmarks of aging and age-related diseases. Senescent cells are characterized by an irreversible growth arrest, an increase in senescence-associated beta-galactosidase (SA-beta-gal) activity and p16INK4a expression, an activation of the DNA damage response pathways, and the emergence of a senescence-associated secretory phenotype (SASP).
Delta133p53alpha, a human/primate-specific p53 protein isoform, delays or inhibits the induction of CS and SASP in various types of human cells, including progeria-derived fibroblasts, primary normal astrocytes, and CD8+ T lymphocytes. Induction of delta133p53alpha with small molecule compounds may provide therapeutic opportunities for inhibition of senescence/SASP-associated pathologies in progeria syndromes, astrocyte-mediated neuroprotection in neurodegenerative diseases, and possibly prevention and treatment of a wider range of senescence- and aging-associated diseases.
Here we report the development and validation of a cell-based quantitative high throughput screening (qHTS) assay in 1,536-well format. This qHTS assay uses the NCI-H358 cell line with doxycycline-inducible expression of enhanced green fluorescent protein (eGFP)-tagged delta133p53alpha, which allows efficient and highly quantitative measurement of the protein levels.
PROTOCOL TABLE (as described by Inglese J, Shamu CE and Guy RK. 2007)
SEQUENCE No. (e.g., 1, 2, 3, etc.); […] (e.g., Cells, Incubation, Reagent, etc.); VALUE; DESCRIPTION.
1; Cells; 4uL; 800 doxycycline treated cells / well in doxycycline-free media, 1536-well black, clear-bottom low base Aurora microplates.
2; Compounds; 23 nL; Kalypsis pin tool (Wako) equipped with 1536-well pin heads, 5-azacytidine positive control.
3; Incubation; 24 hr; 37C, 5% CO2; 95% relative humidity.
4; Aspiration; 1x; BioTek EL406 washer dispenser (Agilent).
5; Fixing; 3.5% paraformaldehyde, BioTek EL406 washer dispenser (Agilent).
6; Washing; 1x PBS; BioTek EL406 washer dispenser (Agilent).
7; Nuclei staining; 1:1000 dilution of Hoechst 33342 (Thermofisher), BioTek EL406 washer dispenser (Agilent).
8; Incubation; 20 min; in the dark at room temperature.
9; Washing; 2x, 1x PBS (ThermoFisher), BioTek EL406 washer dispenser (Agilent).
10; Reagent; 10 uL; 1x PBS per well, sealed with clear adhesive tape.
11; Detection; Fluorescence, Acumen eX3 laser scanning cytometer (STP Labtech), GFP filters […].
NOTES (numbers refer to sequence numbers above).
1. NCI-H358 cells expressing eGFP-tagged delta133p53alpha were grown in T75 culture flasks and treated with doxycycline for 24h, at 10 ng/ml for eGFP-D133p53a cells (N-terminal cell) and 100 ng/ml for D133p53a-eGFP cells (C-terminal cells). Cells were trypsinized, counted using a Counted 3 Automated Cell Counter (Thermo Fisher), and diluted to a concentration of 200,000 cells/ml. A Multidrop Combi Reagent Dispenser (ThermoFisher) was used to dispense 800 cells/well in […] of doxycycline-free media, into 1536-well black/clear bottom low base plates (AuroraMicroplates).
2. After plating cells, 23 nl of compound library, DMSO vehicle control or positive control (5-azacytidine) were transferred by Pin Tool (Wako). The plate map layout was the same for each plate: (column 1) non-doxycycline treated cells + DMSO vehicle control; (column 2) doxycycline treated cells + DMSO vehicle control baseline; (column 3) doxycycline treated cells + positive control 57.5 uM final concentration 5-azacytidine; (column 4) doxycycline treated cells + serial dilution of 5-azacytidine, 16-point 1:2 titration spanning 1.8 nM to […] final concentration; (columns 5-48) doxycycline treated cells + titration of library compounds.
3. Cells were incubated at 37 °C, 5 % CO2, 95% RH with breathable metal lid for 24h.
4-10. […]

Cellular tumor antigen p53 (Homo sapiens), sequence (P04637 whole entry, looked up): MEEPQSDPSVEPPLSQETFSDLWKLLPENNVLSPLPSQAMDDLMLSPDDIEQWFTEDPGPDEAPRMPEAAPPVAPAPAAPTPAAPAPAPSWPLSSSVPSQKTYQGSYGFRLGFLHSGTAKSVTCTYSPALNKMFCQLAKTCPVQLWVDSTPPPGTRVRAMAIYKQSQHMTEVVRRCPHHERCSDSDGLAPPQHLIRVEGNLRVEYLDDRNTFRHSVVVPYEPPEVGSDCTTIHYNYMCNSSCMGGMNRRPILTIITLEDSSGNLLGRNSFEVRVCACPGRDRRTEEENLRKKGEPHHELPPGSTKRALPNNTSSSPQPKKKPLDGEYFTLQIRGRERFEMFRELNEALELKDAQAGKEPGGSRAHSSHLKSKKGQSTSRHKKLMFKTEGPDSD

SMILES	Potency
O=C1/C(=C\c2ccccc2)C[C@@]2(O)[C@H]3Cc4ccc(O)c5c4[C@@]2(CCN3CC2CC2)[C@H]1O5	15.3 µM (active)
C[C@]12Cc3cn4c(nc3C=C1CCC1C2CC[C@@]2(C)[C@H]1CC[C@@]2(O)C#N)nc1ccccc14 (some centres undefined)	19.3 µM (active)
CN1C2CCC1CC(OC(c1ccccc1)c1ccccc1N)C2 (centres undefined)	inactive
c1ccc2c(c1)OCC(C1=NCCN1)O2 (centres undefined)	inactive
CCS(=O)(=O)Nc1cccc(C(=C2CCCCC2)c2cnc[nH]2)c1	inactive
CC1=NN=C(c2ccc(N)cc2)c2cc3c(cc2C1)OCO3	34.3 µM (active)
CC[C@@]1(O)C(=O)OCc2c1cc1n(c2=O)Cc2cc3ccccc3nc2-1	1.72 µM (active)
Cc1c2ccncc2c(C)c2c1[nH]c1ccccc12	3.06 µM (active)
CC1(C(=O)O)C2CCC(O2)C1(C)C(=O)O (centres undefined)	inactive
CC(=O)[C@H]1CC[C@H]2[C@@H]3CC[C@H]4C[C@](C)(O)CC[C@]4(C)[C@H]3CC[C@]12C	inactive
CCn1cnc2c(Nc3cccc(Cl)c3)nc(N[C@@H]3CCCC[C@@H]3N)nc21	9.68 µM (active)
c1ccc2c(c1)[I+]c1ccccc1-2	19.3 µM (active)
N[C@H](CCCCCP(=O)(O)O)C(=O)O	inactive
CP(=O)(O)C1=CCNCC1	inactive
